This is an account of results in ChEMBL document CHEMBL2218924, “A broad activity screen in support of a chemogenomic map for kinase signalling research and drug discovery” (Biochem J, 2013).

Assay [1] has as its target Tyrosine-protein kinase SYK (Homo sapiens) (UniProt P43405). The settings on record: at 10 µM.
The target of assay [2] is T1, Mitogen-activated protein kinase kinase kinase 7 (Homo sapiens) (UniProt O43318).
T1 sequence (whole entry): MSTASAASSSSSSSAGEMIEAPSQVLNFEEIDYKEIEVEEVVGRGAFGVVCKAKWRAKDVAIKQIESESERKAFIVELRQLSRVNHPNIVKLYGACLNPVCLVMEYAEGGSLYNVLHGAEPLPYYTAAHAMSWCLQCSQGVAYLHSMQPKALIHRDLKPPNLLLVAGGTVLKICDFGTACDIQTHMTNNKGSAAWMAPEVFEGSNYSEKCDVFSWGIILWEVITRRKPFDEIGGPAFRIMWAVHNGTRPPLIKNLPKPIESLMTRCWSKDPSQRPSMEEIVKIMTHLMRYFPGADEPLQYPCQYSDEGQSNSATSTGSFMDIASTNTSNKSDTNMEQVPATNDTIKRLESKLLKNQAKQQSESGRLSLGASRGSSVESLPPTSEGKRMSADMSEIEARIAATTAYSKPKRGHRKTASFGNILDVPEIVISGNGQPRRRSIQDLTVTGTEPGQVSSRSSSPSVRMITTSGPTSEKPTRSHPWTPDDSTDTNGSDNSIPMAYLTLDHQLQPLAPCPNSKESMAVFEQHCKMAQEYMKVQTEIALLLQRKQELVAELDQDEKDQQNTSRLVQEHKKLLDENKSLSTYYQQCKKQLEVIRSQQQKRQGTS
The settings on record: at 1 µM.

In assay [3] the target is T1, Mitogen-activated protein kinase kinase kinase 7 (Homo sapiens). The settings on record: at 10 µM.
Assay [4] has as its target T2, Serine/threonine-protein kinase TAO1 (Homo sapiens) (UniProt Q7L7X3).
T2 sequence (whole entry): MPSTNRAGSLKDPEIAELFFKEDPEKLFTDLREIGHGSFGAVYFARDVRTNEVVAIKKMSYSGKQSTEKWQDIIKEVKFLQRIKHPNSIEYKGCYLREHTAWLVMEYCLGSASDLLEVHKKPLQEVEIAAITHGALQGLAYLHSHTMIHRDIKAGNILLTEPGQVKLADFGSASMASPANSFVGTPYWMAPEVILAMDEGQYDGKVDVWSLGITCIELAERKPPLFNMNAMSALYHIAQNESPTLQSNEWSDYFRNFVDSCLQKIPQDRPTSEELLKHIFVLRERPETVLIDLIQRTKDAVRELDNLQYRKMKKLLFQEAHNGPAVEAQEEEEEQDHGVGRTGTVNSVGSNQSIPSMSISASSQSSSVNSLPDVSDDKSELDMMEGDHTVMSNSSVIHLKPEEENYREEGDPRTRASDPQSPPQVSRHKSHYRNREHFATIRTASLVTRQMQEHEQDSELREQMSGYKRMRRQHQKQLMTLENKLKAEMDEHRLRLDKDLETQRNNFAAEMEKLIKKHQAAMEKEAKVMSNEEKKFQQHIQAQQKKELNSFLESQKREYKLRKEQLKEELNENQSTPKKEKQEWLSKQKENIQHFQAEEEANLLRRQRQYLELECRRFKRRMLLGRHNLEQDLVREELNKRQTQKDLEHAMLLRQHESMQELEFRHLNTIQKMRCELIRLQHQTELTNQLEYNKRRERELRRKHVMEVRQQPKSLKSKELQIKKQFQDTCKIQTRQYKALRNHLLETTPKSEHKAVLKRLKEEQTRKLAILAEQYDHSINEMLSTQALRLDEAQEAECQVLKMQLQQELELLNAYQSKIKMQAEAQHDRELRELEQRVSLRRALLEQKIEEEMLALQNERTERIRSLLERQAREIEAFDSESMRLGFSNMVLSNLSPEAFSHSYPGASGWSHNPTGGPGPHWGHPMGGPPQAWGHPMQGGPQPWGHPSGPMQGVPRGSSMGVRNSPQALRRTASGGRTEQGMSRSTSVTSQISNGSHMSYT
The settings on record: at 1 µM.

Assay [5] deals with T2, Serine/threonine-protein kinase TAO1 (Homo sapiens). The settings on record: at 10 µM.
For assay [6], the target named is T3, Serine/threonine-protein kinase TAO2 (Homo sapiens) (UniProt Q9UL54).
T3 sequence (whole entry): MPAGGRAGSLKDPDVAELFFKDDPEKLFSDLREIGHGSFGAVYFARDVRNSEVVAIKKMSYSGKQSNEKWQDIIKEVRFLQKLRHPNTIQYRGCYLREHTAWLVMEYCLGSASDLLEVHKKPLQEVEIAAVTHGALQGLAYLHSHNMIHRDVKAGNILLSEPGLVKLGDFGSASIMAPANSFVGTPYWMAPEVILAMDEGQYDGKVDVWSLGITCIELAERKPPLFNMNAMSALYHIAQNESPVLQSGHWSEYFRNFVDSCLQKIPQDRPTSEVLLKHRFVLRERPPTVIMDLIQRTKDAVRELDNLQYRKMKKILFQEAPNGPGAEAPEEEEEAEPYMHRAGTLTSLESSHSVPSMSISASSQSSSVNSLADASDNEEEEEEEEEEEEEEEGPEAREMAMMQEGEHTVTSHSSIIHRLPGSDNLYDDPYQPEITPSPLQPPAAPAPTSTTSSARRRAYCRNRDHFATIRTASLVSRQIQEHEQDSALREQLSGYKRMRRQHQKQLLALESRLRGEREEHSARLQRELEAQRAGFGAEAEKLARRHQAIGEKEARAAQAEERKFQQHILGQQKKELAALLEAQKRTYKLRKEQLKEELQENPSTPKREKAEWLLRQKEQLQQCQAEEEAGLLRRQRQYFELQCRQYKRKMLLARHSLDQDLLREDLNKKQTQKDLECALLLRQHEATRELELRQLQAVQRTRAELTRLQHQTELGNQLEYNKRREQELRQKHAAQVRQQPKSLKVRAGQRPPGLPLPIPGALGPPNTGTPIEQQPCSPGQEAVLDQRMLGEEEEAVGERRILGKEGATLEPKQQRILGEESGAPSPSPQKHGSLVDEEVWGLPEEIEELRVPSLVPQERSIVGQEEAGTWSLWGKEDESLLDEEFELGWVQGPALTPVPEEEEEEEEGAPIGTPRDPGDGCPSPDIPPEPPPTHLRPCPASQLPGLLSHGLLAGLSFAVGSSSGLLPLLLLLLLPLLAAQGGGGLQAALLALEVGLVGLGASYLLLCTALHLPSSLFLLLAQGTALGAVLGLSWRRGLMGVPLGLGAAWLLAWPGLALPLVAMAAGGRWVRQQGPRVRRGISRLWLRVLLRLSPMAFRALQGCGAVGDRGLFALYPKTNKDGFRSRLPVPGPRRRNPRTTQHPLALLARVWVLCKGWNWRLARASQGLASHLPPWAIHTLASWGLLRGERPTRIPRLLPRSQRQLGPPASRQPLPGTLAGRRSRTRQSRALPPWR
The settings on record: at 1 µM.

Assay [7] has as its target T3, Serine/threonine-protein kinase TAO2 (Homo sapiens). The settings on record: at 10 µM.
Assay [8] concerns the target T4, Serine/threonine-protein kinase TAO3 (Homo sapiens) (UniProt Q9H2K8).
T4 sequence (whole entry): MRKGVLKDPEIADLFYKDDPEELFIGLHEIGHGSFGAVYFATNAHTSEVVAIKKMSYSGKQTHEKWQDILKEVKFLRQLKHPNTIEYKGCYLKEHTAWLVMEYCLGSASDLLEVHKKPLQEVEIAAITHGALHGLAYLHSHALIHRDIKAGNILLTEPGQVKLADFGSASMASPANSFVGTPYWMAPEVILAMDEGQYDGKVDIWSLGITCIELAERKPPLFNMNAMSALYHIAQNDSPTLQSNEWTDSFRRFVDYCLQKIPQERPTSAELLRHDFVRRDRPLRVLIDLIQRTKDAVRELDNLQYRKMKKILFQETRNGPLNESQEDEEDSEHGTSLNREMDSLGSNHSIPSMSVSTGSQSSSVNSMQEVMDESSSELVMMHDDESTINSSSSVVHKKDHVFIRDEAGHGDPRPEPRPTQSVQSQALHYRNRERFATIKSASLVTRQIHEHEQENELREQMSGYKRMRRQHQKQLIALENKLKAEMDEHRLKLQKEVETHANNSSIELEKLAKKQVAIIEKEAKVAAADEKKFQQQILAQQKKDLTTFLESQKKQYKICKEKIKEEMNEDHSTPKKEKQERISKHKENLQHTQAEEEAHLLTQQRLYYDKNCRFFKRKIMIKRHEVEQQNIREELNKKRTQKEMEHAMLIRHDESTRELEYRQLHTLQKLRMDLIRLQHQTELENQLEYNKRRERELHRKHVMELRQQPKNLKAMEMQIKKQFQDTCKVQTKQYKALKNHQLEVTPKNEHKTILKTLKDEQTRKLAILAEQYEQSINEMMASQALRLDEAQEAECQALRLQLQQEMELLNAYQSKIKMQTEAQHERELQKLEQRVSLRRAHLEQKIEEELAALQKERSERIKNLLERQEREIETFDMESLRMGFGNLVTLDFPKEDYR
The settings on record: at 1 µM.

Assay [9] has as its target T4, Serine/threonine-protein kinase TAO3 (Homo sapiens). The settings on record: at 10 µM.
The target in assay [10] is T5, Serine/threonine-protein kinase TBK1 (Homo sapiens) (UniProt Q9UHD2).
T5 sequence (whole entry): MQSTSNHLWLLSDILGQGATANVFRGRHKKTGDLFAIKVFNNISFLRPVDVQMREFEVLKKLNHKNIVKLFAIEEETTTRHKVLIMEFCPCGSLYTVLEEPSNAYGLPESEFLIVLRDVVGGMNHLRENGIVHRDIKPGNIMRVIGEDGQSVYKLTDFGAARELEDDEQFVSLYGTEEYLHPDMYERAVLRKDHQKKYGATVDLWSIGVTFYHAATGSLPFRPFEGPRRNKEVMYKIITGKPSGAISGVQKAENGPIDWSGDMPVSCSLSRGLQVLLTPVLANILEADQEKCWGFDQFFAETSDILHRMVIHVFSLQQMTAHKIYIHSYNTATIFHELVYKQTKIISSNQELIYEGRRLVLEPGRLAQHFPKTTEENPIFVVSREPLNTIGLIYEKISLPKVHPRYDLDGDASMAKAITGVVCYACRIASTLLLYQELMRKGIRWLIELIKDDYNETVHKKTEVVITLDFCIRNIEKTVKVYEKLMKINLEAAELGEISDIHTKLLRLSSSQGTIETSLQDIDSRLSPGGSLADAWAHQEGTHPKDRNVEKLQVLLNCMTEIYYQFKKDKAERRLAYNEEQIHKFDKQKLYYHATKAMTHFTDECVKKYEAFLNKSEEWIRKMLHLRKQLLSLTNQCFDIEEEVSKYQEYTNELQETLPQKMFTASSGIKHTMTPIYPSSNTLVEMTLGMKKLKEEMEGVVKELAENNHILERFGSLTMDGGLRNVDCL
The settings on record: at 1 µM.

On to `O=C(O)c1ccc2c3c1cccc3c(=O)n1c3ccccc3nc21`, for which the residual activity turned out to be 105% in [1]; 89% in assay [2]; 41% in assay [3]; 90% in assay [4]; 56% in [5]; 110% in assay [6]. For the same compound, the residual activity in assay [7] came to 91%; in assay [8], 91%; in assay [9], 65%; in assay [10], 19%.
